Measurements reported in PubChem BioAssay.
For some of these results: Potency and affinity values are given separately. Calls of active or inactive are those of the source. Unless noted, the rule behind the calls is not given here.

Assays:
[1] = antimalarial activity against Dd2 strain (AID 2302;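 active = growth inhibition above 50% at the single 2 µM test dose, taken to imply half-maximal potency below 2 µM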;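 note: 0% = DMSO untreated growth and 100% = chloroquine plus artemisinin killed control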); details: P. falciparum Dd2 in RBCs, LDH growth readout, 72 h; at 2 µM; active compounds read high
[2] = HepG2 cytotoxicity, primary screen, cytotoxicity control for P. falciparum antimalarial project, cell-based, ATP luminescence (AID 2303;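 active = inhibition above 50%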;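 note: 0% = DMSO wells and 100% = digitonin-killed cells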); details: HepG2 viability, 24-48 h, at 10 µM, active compounds read high
[3] = target: L-lactate dehydrogenase (Plasmodium falciparum (isolate CDC / Honduras)) (UniProt Q27743); experiment: PfLDH activity inhibition – cell lysate, 3D7 strain, counter-screen for P. falciparum growth inhibition project (AID 2304);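 note: 0% = vehicle and 100% = reference inhibitor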; details: P. falciparum 3D7 crude extract, LDH APAD/NBT absorbance; at 2 µM; active compounds read high
Sequence of L-lactate dehydrogenase (Plasmodium falciparum (isolate CDC / Honduras)) (Q27743 whole entry, looked up): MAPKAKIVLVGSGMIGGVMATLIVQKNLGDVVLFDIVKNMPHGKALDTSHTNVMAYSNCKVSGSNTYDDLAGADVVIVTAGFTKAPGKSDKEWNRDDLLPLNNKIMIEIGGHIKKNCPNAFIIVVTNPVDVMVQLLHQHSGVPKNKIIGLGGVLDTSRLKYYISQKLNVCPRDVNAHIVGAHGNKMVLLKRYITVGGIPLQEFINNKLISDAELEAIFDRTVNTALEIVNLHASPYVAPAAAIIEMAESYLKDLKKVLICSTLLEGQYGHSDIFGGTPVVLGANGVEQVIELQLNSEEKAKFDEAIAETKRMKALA

[4] = inhibition of 3D7 malaria parasite growth – strain 3D7 (AID 2306);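 note: 0% = DMSO wells and 100% = chloroquine plus artemisinin control wells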; details: P. falciparum 3D7 erythrocytic growth, LDH absorbance, 72 h; at 2 µM; active compounds read high
[5] = target: Calcium-dependent protein kinase 1 (Plasmodium falciparum (isolate 3D7)) (UniProt P62344); experiment: PfCDPK1 kinase inhibitors, biochemical, TCAMS library (AID 1159585; cut-off not given, nearly all actives have IC50 up to about 0.98 µM;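 note: inhibitors leave more ATP so luminescence rises with inhibition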); details: recombinant PfCDPK1, Kinase-Glo ATP depletion luminescence
Sequence of Calcium-dependent protein kinase 1 (Plasmodium falciparum (isolate 3D7)) (P62344 whole entry, looked up): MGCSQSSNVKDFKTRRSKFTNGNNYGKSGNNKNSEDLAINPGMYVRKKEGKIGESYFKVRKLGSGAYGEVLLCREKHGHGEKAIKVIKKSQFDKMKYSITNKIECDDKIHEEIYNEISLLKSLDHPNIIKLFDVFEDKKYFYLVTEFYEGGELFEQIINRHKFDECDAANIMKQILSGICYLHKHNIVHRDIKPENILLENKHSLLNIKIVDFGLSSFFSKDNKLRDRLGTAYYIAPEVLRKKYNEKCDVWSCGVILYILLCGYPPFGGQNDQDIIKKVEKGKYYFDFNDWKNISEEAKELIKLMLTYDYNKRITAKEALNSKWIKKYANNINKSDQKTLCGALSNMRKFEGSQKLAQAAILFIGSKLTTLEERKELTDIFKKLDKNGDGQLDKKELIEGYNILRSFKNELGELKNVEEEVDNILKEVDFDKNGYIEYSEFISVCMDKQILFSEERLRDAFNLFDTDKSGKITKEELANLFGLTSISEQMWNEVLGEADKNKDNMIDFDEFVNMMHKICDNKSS

[6] = target: Plasmodium falciparum protein kinase 6 (PK6, PF3D7_1337100) (UniProt Q8IDW1); experiment: PfPK6 kinase inhibitors, biochemical, TCAMS library (AID 1159586); details: recombinant PfPK6, Kinase-Glo ATP depletion luminescence
Sequence of Plasmodium falciparum protein kinase 6 (PK6, PF3D7_1337100) (Q8IDW1 1-305): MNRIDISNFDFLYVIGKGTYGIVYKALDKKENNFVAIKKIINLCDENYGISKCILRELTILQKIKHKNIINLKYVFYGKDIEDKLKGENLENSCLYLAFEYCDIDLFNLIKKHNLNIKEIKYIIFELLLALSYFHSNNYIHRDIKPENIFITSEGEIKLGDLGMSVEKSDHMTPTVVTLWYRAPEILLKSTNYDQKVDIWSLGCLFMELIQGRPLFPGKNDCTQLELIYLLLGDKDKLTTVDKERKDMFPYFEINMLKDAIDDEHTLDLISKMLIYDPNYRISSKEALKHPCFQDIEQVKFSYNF

[7] = target: Protein kinase 7 (PK7), Plasmodium falciparum 3D7 (PF3D7_0213400) (UniProt Q7YTF7); experiment: inhibition of Plasmodium PK7 catalytic activity – biochemical, TCAMS antimalarial set, Kinase-Glo luminescence (AID 1159587); details: recombinant PfPK7, Kinase-Glo ATP depletion luminescence
Sequence of Protein kinase 7 (PK7), Plasmodium falciparum 3D7 (PF3D7_0213400) (Q7YTF7 1-343): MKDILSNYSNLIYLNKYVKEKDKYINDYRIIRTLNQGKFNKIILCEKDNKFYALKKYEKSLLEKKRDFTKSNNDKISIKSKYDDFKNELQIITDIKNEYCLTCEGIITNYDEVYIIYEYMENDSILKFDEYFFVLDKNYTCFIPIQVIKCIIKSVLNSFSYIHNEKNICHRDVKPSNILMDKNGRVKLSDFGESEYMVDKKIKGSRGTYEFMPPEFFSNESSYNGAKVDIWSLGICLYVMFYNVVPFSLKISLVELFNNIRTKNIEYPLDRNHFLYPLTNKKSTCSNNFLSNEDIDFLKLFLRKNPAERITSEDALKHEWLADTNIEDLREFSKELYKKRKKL

[8] = target: Calcium-dependent protein kinase 4 (Plasmodium falciparum (isolate 3D7)) (UniProt Q8IBS5); experiment: PfCDPK4 kinase inhibitors, biochemical, TCAMS library (AID 1159588; cut-off not given, nearly all actives have IC50 up to about 0.91 µM); details: recombinant PfCDPK4, Kinase-Glo ATP depletion luminescence
Sequence of Calcium-dependent protein kinase 4 (Plasmodium falciparum (isolate 3D7)) (Q8IBS5 whole entry, looked up): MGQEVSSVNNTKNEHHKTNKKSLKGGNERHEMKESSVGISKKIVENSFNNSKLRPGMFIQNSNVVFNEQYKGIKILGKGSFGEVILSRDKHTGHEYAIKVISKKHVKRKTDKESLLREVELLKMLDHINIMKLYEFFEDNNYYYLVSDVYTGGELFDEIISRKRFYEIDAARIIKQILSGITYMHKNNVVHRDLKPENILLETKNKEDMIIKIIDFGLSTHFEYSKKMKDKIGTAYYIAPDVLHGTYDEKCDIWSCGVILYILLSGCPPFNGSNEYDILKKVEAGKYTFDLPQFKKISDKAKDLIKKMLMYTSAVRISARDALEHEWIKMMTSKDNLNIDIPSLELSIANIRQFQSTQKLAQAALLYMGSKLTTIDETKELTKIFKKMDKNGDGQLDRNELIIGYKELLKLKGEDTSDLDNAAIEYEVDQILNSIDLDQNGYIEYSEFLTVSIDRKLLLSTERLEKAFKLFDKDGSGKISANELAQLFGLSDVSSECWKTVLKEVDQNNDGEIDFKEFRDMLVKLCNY

Cc1[nH]c(C)c(-c2ccc(-c3ccccc3Cl)nc2)c(=O)c1Br
active: growth inhibition [1] 96% | growth inhibition [4] 97%
inactive: inhibition [2] -2% | inhibition [3] -5% | outcome [5] | outcome [6] | outcome [7] | outcome [8]

Cc1cccc2[nH]c(-c3cccc(-c4ccc(NC(=O)Nc5ccsc5)cc4)c3)nc12
inactive: inhibition [2] 27% | inhibition [3] 0% | outcome [5] | outcome [6] | outcome [7] | outcome [8]
active: growth inhibition [1] 99% | growth inhibition [4] 100%

O=C(NCC(CCN1CCC(c2c[nH]c3ccccc23)CC1)c1ccccc1)Nc1ccc(Cl)c(Cl)c1 (stereo not drawn)
active: growth inhibition [1] 53% | growth inhibition [4] 101%
inactive: inhibition [2] 46% | inhibition [3] 5% | outcome [5] | outcome [6] | outcome [7] | outcome [8]

COc1ccc2c(c1)CC(C)(C)NC2CCCCCCCCC1NC(C)(C)Cc2cc(OC)ccc21 (stereo not drawn)
active: growth inhibition [1] 62% | growth inhibition [4] 98%
inactive: inhibition [2] 42% | inhibition [3] 0% | outcome [5] | outcome [6] | outcome [7] | outcome [8]

CCOC(=O)CCCOc1c(OC)cc(Cc2cnc(N)nc2N)cc1OC
active: growth inhibition [4] 96%
inactive: growth inhibition [1] 7% | inhibition [2] 10% | inhibition [3] 8% | outcome [5] | outcome [6] | outcome [7] | outcome [8]

Cc1cccc2[nH]c(-c3cccc(-c4cccc(NC(=O)c5ccncc5)c4)c3)nc12
inactive: inhibition [2] 22% | inhibition [3] -3% | outcome [5] | outcome [6] | outcome [7] | outcome [8]
active: growth inhibition [1] 78% | growth inhibition [4] 100%

O=C(NCc1ccc(Cl)c(Cl)c1)[C@H]1CNCCN1C(=O)c1ccccc1
inactive: growth inhibition [1] 4% | inhibition [2] -5% | inhibition [3] 1% | outcome [5] | outcome [6] | outcome [7] | outcome [8]
active: growth inhibition [4] 97%

Cc1ccccc1C1CCN(c2ccc(C(=O)NC3CC3)cn2)CC1
inactive: inhibition [2] 17% | inhibition [3] -2% | outcome [5] | outcome [6] | outcome [7] | outcome [8]
active: growth inhibition [1] 95% | growth inhibition [4] 95%

CN1CCN(c2ccc(-c3cc(-c4cc(F)c(F)c(F)c4)cnc3N)cc2)CC1
active: inhibition [2] 58% | growth inhibition [4] 88%
inactive: growth inhibition [1] 12% | inhibition [3] -4% | outcome [5] | outcome [6] | outcome [7] | outcome [8]

O=C(Nc1cc(C(F)(F)F)cc(C(F)(F)F)c1)c1cc(C(F)(F)F)cc(C(F)(F)F)c1
inactive: inhibition [2] 21% | inhibition [3] 2% | outcome [5] | outcome [6] | outcome [7] | outcome [8]
active: growth inhibition [1] 86% | growth inhibition [4] 101%

CCCNC[C@@H](O)[C@H](Cc1ccccc1)NC(=O)c1cc2c3c(c1)c(CC)cn3CCS(=O)(=O)N2C
inactive: inhibition [2] -4% | inhibition [3] 2% | outcome [5] | outcome [6] | outcome [7] | outcome [8]
active: growth inhibition [1] 98% | growth inhibition [4] 97%

Cc1ccc(NC(=O)Nc2ccc(S(=O)(=O)c3ccc(NC(=O)Nc4ccc(C)c(Cl)c4)cc3)cc2)cc1Cl
inactive: growth inhibition [1] 42% | inhibition [2] 49% | inhibition [3] 4% | outcome [5] | outcome [6] | outcome [7] | outcome [8]
active: growth inhibition [4] 99%

CCCCCCCC1CC(CC(=O)Nc2ccnc3ccc(OC)cc23)CN1 (stereo not drawn)
active: growth inhibition [1] 58% | growth inhibition [4] 90%
inactive: inhibition [2] 22% | inhibition [3] -2% | outcome [5] | outcome [6] | outcome [7] | outcome [8]

Nc1ncc(-c2cc3ccccc3o2)c(N)n1
active: growth inhibition [4] 81%
inactive: growth inhibition [1] 2% | inhibition [2] -3% | inhibition [3] 0% | outcome [5] | outcome [6] | outcome [7] | outcome [8]

COc1ccc(NC(=O)Nc2nc(-c3ccc(Cl)c(C)c3)cs2)cc1N1CCN(C)CC1
inactive: inhibition [2] 9% | inhibition [3] 0% | outcome [5] | outcome [6] | outcome [7] | outcome [8]
active: growth inhibition [1] 89% | growth inhibition [4] 99%

CCOc1ccc(-n2nc3c(Cl)nnc(-c4ccccc4)c3c2-c2ccccc2)cc1
active: growth inhibition [1] 99% | growth inhibition [4] 96%
inactive: inhibition [2] 0% | inhibition [3] 9% | outcome [5] | outcome [6] | outcome [7] | outcome [8]

CC1CCC(C(C)C)C(OC(=O)CSc2nnc3c(n2)[nH]c2ccccc23)C1 (stereo not drawn)
active: growth inhibition [1] 74% | growth inhibition [4] 88%
inactive: inhibition [2] -5% | inhibition [3] -2% | outcome [5] | outcome [6] | outcome [7] | outcome [8]

O=C(Nc1ccc(-c2nc3ccccc3[nH]2)cc1)c1cccc([N+](=O)[O-])c1
inactive: inhibition [2] 45% | inhibition [3] -3% | outcome [5] | outcome [6] | outcome [7] | outcome [8]
active: growth inhibition [1] 56% | growth inhibition [4] 101%

O=C(C=Cc1ccc(Cl)c(Cl)c1)NCCCCCN1CCC(CCCNS(=O)(=O)c2cccc(C(F)(F)F)c2)CC1
active: growth inhibition [1] 59% | inhibition [2] 99% | growth inhibition [4] 100%
inactive: inhibition [3] 3% | outcome [5] | outcome [6] | outcome [7] | outcome [8]

CC(C)(C)c1ccc(CNC(=O)c2cc(CNC3CCC(N)CC3)ccc2O)cc1 (stereo not drawn)
active: growth inhibition [4] 94%
inactive: growth inhibition [1] 1% | inhibition [2] 1% | inhibition [3] 0% | outcome [5] | outcome [6] | outcome [7] | outcome [8]

CCCN(CCC)c1nn2c(=O)c(C(=O)N3CCN(Cc4ccccc4)CC3)cnc2s1
active: growth inhibition [1] 89% | growth inhibition [4] 84%
inactive: inhibition [2] -22% | inhibition [3] -2% | outcome [5] | outcome [6] | outcome [7] | outcome [8]

Cc1ccc(NC(=O)c2ccc(CN3CCCN(Cc4cccc(C#N)c4)CC3)cc2)cc1F
active: growth inhibition [4] 98%
inactive: growth inhibition [1] 19% | inhibition [2] 49% | inhibition [3] -3% | outcome [5] | outcome [6] | outcome [7] | outcome [8]

Cc1ccc(NC(=O)Nc2ccc(Cl)cc2)cc1-c1ccc(C(=O)Nc2ccncc2)cc1
active: growth inhibition [1] 63% | inhibition [2] 54% | growth inhibition [4] 99%
inactive: inhibition [3] -1% | outcome [5] | outcome [6] | outcome [7] | outcome [8]

COc1ccc(N2CCN(CCCCNC(=O)c3ccc(NC(=O)c4cc(C(F)(F)F)cc(C(F)(F)F)c4)cc3)CC2)cc1OC
active: growth inhibition [1] 100% | growth inhibition [4] 101%
inactive: inhibition [2] 9% | inhibition [3] 1% | outcome [5] | outcome [6] | outcome [7] | outcome [8]

O=C(NCc1ccc(Cl)cc1)c1ccc(CN2CCCN(CC3CCCCC3)CC2)cc1
inactive: growth inhibition [1] 5% | inhibition [2] 18% | inhibition [3] -3% | outcome [5] | outcome [6] | outcome [7] | outcome [8]
active: growth inhibition [4] 84%

CCc1cc(Cc2cnc(N)nc2N)cc(CC)c1OC
inactive: growth inhibition [1] 12% | inhibition [2] 3% | inhibition [3] 8% | outcome [5] | outcome [6] | outcome [7] | outcome [8]
active: growth inhibition [4] 90%

CCc1cn2c3c(cc(C(=O)N[C@@H](Cc4ccccc4)[C@H](O)CNC4CCCC4)cc13)N(C)S(=O)(=O)CC2
inactive: inhibition [2] 6% | inhibition [3] -8% | outcome [5] | outcome [6] | outcome [7] | outcome [8]
active: growth inhibition [1] 99% | growth inhibition [4] 100%

CCN(CC)CCCNCc1ccc(-c2ccc(C(F)(F)F)cc2)cc1
active: inhibition [2] 53% | growth inhibition [4] 95%
inactive: growth inhibition [1] 35% | inhibition [3] -4% | outcome [5] | outcome [6] | outcome [7] | outcome [8]

COCCN1CCC(N(Cc2ccc(-c3ccc(C(F)(F)F)cc3)cc2)C(=O)Cn2c(CCc3cccc(F)c3F)cc(=O)c3c2CCC3)CC1
inactive: growth inhibition [1] 48% | inhibition [2] 31% | inhibition [3] -5% | outcome [5] | outcome [6] | outcome [7] | outcome [8]
active: growth inhibition [4] 85%

Cc1cc(O)c(CN2CCN(Cc3cccs3)CC2)cc1C(C)C
inactive: inhibition [2] 7% | inhibition [3] -2% | outcome [5] | outcome [6] | outcome [7] | outcome [8]
active: growth inhibition [1] 97% | growth inhibition [4] 98%

OC1CCCN(Cc2ccc(-c3cccc(-c4nc5ccc(F)cc5[nH]4)c3)cc2)C1 (stereo not drawn)
inactive: growth inhibition [1] 49% | inhibition [2] 28% | inhibition [3] -5% | outcome [5] | outcome [6] | outcome [7] | outcome [8]
active: growth inhibition [4] 99%

O=C(/C=C/c1ccc(Cl)c(Cl)c1)N1CCC(CCCN2CCC(c3c[nH]c4ccccc34)CC2)CC1
active: growth inhibition [4] 101%
inactive: growth inhibition [1] 45% | inhibition [2] 44% | inhibition [3] -1% | outcome [5] | outcome [6] | outcome [7] | outcome [8]

COc1ccc(CCNCC(O)COc2nccc3c(S(=O)(=O)N4CCCNCC4)cccc23)cc1OC (stereo not drawn)
inactive: growth inhibition [1] -5% | inhibition [3] -6% | outcome [5] | outcome [6] | outcome [7] | outcome [8]
active: inhibition [2] 59% | growth inhibition [4] 96%

O=C(NCCCCN1CCC(c2c[nH]c3ccccc23)CC1)c1ccc(-c2ccc(C(F)(F)F)cc2)cc1
active: growth inhibition [4] 98%
inactive: growth inhibition [1] 22% | inhibition [2] 34% | inhibition [3] -1% | outcome [5] | outcome [6] | outcome [7] | outcome [8]

Cc1cccc2[nH]c(-c3cccc(-c4cccc(NC(=O)c5cnccc5C(F)(F)F)c4)c3)nc12
inactive: growth inhibition [1] 47% | inhibition [2] 7% | inhibition [3] -11% | outcome [5] | outcome [6] | outcome [7] | outcome [8]
active: growth inhibition [4] 98%

Cc1cccc2[nH]c(-c3cccc(-c4ccc(CNCCNC(=O)c5ccnn5C)cc4)c3)nc12
active: growth inhibition [1] 100% | growth inhibition [4] 102%
inactive: inhibition [2] 21% | inhibition [3] -2% | outcome [5] | outcome [6] | outcome [7] | outcome [8]

CCc1ccc(CN(Cc2ccc(C)cc2)Cc2ccc(NC(C)=O)cc2)cc1
active: growth inhibition [1] 79% | growth inhibition [4] 89%
inactive: inhibition [2] 6% | inhibition [3] -1% | outcome [5] | outcome [6] | outcome [7] | outcome [8]

Cc1cc(N2CCCN(C)CC2)nc(Nc2ccc(Cl)cc2)n1
inactive: growth inhibition [1] 11% | inhibition [2] 8% | inhibition [3] 1% | outcome [5] | outcome [6] | outcome [7] | outcome [8]
active: growth inhibition [4] 96%

CN(C)Cc1ccc(-c2cc3c(-c4ccc(CN(C)C)cc4)ccnc3[nH]2)cc1
inactive: inhibition [3] 0% | outcome [5] | outcome [6] | outcome [7] | outcome [8]
active: growth inhibition [1] 96% | inhibition [2] 86% | growth inhibition [4] 100%

O=C(Nc1ccc(Cl)cc1)c1ccc(CN2CCCN(Cc3ccc(F)cc3)CC2)cc1
inactive: growth inhibition [1] 8% | inhibition [2] 48% | inhibition [3] 6% | outcome [5] | outcome [6] | outcome [7] | outcome [8]
active: growth inhibition [4] 91%

O=C(c1ccccc1N=Nc1c(-c2ccccc2)[nH]n(-c2ccccc2)c1=O)N1CCOCC1
active: growth inhibition [4] 97%
inactive: growth inhibition [1] 2% | inhibition [2] 0% | inhibition [3] -1% | outcome [5] | outcome [6] | outcome [7] | outcome [8]
